T cruzi growth-1: inhibitors of T. cruzi proliferation. AID 624255. inhibition, % at 8.34 µM. hit rate 5.9% among 77,000. T. cruzi beta-gal in NIH3T3, GalScreen luminescence, 90 h;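 active = mean inhibition above about 93%, with at least 55% of replicates each passing it, limit read from the data, passing the limit was not always enough; inconclusive = only one of those two conditions holds; inactive = neither condition holds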
C diff growth: blocks growth of Clostridium difficile. hit rate 0.25% among 86,000. growth activity, negative = inhibition, % at 16 µg/mL (by protocol). AID 1259249. Clostridium difficile clinical isolate growth, OD600, 24 h; active compounds read low;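 active = mean growth activity at or below -80% and every replicate also at or below -80%; inconclusive = mean at or below -80% but some replicate above -80%; inactive = mean growth activity above -80%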;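 note: 0% = DMSO wells and -100% = levofloxacin 16 µg/mL wells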
Pf Dd2 growth: P. falciparum Dd2 growth inhibition; SYBR Green, 72 h; active compounds read low; activity change, % at 10 µM; hit rate 2.3% among 94,000; AID 1159554; in the data active = activity change below about -80%; inconclusive = no clear call, values can overlap the other calls
T cruzi growth-2: Trypanosoma cruzi proliferation inhibition; shares compounds with T cruzi growth-1; T. cruzi beta-gal in NIH3T3, GalScreen luminescence, 90 h; inhibition, % at 8.35 µM; hit rate 72% among 5,600; AID 651739;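 active = mean replicate inhibition above about 95% and at least 55% of replicates individually reaching it, limit read from the data; inconclusive = only one of the two criteria is met; inactive = neither criterion is met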
T cruzi growth-3: Trypanosoma cruzi proliferation inhibition; shares compounds with T cruzi growth-1; T. cruzi beta-gal in NIH3T3, GalScreen luminescence, 90 h; inhibition, % at 2.09 µM; hit rate 21% among 5,600; AID 651740;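 active = mean inhibition above about 95%, with at least 55% of replicates also reaching it, limit read from the data; inconclusive = meets just one of the two conditions; inactive = meets neither condition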;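 note: plate controls were neutral control median for no effect and positive control median for full effect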
NIH3T3 tox: cytotoxicity in mouse NIH/3T3 fibroblasts; NIH/3T3 viability, CellTiter-Glo ATP luminescence, 90 h; hit rate 14% among 5,600; shares compounds with T cruzi growth-1; AID 651742; cytotoxicity (signal decrease), % at 8.35 µM;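 active = mean signal decrease across replicates above about 35% based on untreated-well scatter, with enough replicates individually passing, limit read from the data; inconclusive = no rule stated though some were filed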;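 note: 0% = median of neutral control wells and 100% = median of positive control wells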
3T3 cytotox 2: cytotoxicity in mouse NIH/3T3 fibroblasts | shares compounds with T cruzi growth-1 | NIH/3T3 viability, CellTiter-Glo ATP luminescence, 90 h | inhibition, % at 24.9 µM | hit rate 56% among 5,600 | AID 651744;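 active = mean loss of cell viability signal at or above a set limit, and enough replicates individually reaching it; inconclusive = meets only the mean limit or only the replicate share; inactive = meets neither condition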;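 note: 0% = median of neutral control wells and 100% = median of positive control wells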
The depositor's hits bear a star; ? = inconclusive; . = no result shown. Most compounds without a hit are left out; they make up all but 6.8% or so of the library.

SMILES	T cruzi growth-1	C diff growth	Pf Dd2 growth	T cruzi growth-2	T cruzi growth-3	NIH3T3 tox	3T3 cytotox 2
O=C(C[C@H]1CC[C@H](NC(=O)c2ccc(F)cc2)[C@H](CO)O1)NCCc1ccncc1	-33	-2	18	.	.	.	.
COc1ccc(S(=O)(=O)Nc2ccc3c(c2)C(=O)N([C@@H](C)CO)C[C@H](C)[C@H](CN(C)Cc2ccc4c(c2)OCO4)OCCCC[C@@H](C)O3)cc1	86	-4	-63	.	.	.	.
COc1cccc(S(=O)(=O)N(C)C[C@@H]2OCc3cn(nn3)CCCC(=O)N([C@@H](C)CO)C[C@H]2C)c1	?	-1	5	94	4	7	15
C[C@@H]1CCCCO[C@@H](CN(C)S(=O)(=O)c2cn(C)cn2)[C@H](C)CN([C@@H](C)CO)C(=O)c2cc(NC(=O)C3CCCCC3)ccc2O1	-87	-7	33	.	.	.	.
CCC(=O)Nc1ccc2c(c1)OC[C@@H](C)N(C(=O)Cc1ccccn1)C[C@H](C)[C@@H](OC)CN(C)C2=O	-1	.	21	.	.	.	.
COc1ccc(S(=O)(=O)Nc2ccc3c(c2)C(=O)N([C@H](C)CO)C[C@H](C)[C@H](CN(C)S(=O)(=O)c2c(C)noc2C)O3)cc1	-154	-2	-11	.	.	.	.
C[C@@H]1CCCCO[C@H](CN(C)S(=O)(=O)c2ccc(F)cc2)[C@H](C)CN([C@H](C)CO)C(=O)c2cc(NS(=O)(=O)c3ccc(F)cc3)ccc2O1	115*	1	?	106*	?	10	-5
CC(C)CC#Cc1ccc2c(c1)O[C@@H](CN(C)C(=O)c1ccccc1F)[C@@H](C)CN([C@@H](C)CO)S2(=O)=O	?	12	-70	96*	95	18	106*
N#Cc1cccc(-c2ccc(C3[C@@H]4CN(C(=O)C5CCCCC5)C[C@H]3N4)cc2)c1 (stereo partly drawn)	.	-14	-68	.	.	.	.
CN(C)C(=O)c1ccc(-c2ccc([C@@H]3[C@@H](CO)N4CCCCN(C(=O)C5CCC5)C[C@@H]34)cc2)cc1	-1	-4	-56	.	.	.	.
C[C@@H]1CCCCO[C@H](CN(C)S(=O)(=O)c2ccc(F)cc2)[C@@H](C)CN([C@@H](C)CO)C(=O)c2cc(NC(=O)Nc3ccc4c(c3)OCO4)ccc2O1	35	-7	-78	.	.	.	.
COc1ccc2c3c([nH]c2c1)[C@H](CO)NCC31CCN(C(=O)C2CCCC2)CC1	.	1	-58	.	.	.	.
C[C@H]1CN([C@@H](C)CO)S(=O)(=O)c2ccc(-c3ccccc3F)cc2O[C@@H]1CN(C)Cc1ccncc1	116*	-5	-26	101*	100*	40*	104*
C[C@H](CO)N1C[C@H](C)[C@@H](CN(C)Cc2ccc(Cl)c(Cl)c2)Oc2ccc(NC(=O)Nc3cccc4ccccc34)cc2C1=O	93	-4	-20	.	.	.	.
C[C@H](CO)N1C[C@H](C)[C@H](CN(C)C(=O)c2ccccc2)OCCCC[C@H](C)Oc2ccc(NC(=O)CCCCCC(=O)Nc3ccccc3N)cc2C1=O	100*	-1	-29	108*	?	-7	-39
C[C@H](O)C#Cc1ccc2c(c1)O[C@H](CN(C)C(=O)C1CC1)[C@@H](C)CN([C@@H](C)CO)S2(=O)=O	54	.	-23	.	.	.	.
C[C@H](CO)N1C[C@H](C)[C@@H](CN(C)Cc2ccccc2)Oc2cc(-c3ccccc3)ccc2S1(=O)=O	67	15	-41	.	.	.	.
C[C@@H]1CN([C@@H](C)CO)C(=O)c2cccc(NC(=O)Nc3ccc(C(F)(F)F)cc3)c2O[C@H]1CN(C)S(=O)(=O)c1cccs1	99*	13	-35	101*	71	33	39*
COCc1cn([C@H]2C[C@@H]3O[C@@H](CO)CC[C@@H]3O[C@@H]2CCc2ccc(-c3ccc(OC)cc3)cc2)nn1	.	-5	-64	.	.	.	.
C[C@@H]1CCCCO[C@H](CN(C)S(=O)(=O)c2ccc(Cl)cc2)[C@@H](C)CN([C@@H](C)CO)C(=O)c2cc(NC(=O)NC3CCCCC3)ccc2O1	101*	-3	.	105*	84	17	33*
C[C@H](CO)N1C[C@H](C)[C@@H](CN(C)Cc2ccc(-c3ccccc3)cc2)Oc2ccc(NC(=O)CCN3CCOCC3)cc2CC1=O	99*	-3	-57	114*	54	13	105*
C[C@@H]1CN([C@@H](C)CO)C(=O)c2cc(NC(=O)Cc3cn(C)c4ccccc34)ccc2O[C@@H]1CN(C)Cc1ccc(C(=O)Nc2ccccc2N)cc1	-25	.	-69	.	.	.	.
